GRK2 aptamer HTS = compounds blocking aptamer binding on GRK2 – biochemical, human GRK2, bead flow cytometry, HTS, primary screen | Beta-adrenergic receptor kinase 1 (Homo sapiens), P25098 | FAM-aptamer displacement from GRK2 | inhibition of aptamer binding, % at 10 µM | hit rate 0.59% among 330,000 | AID 488847, 2010;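 active = inhibition of aptamer binding above 40%, roughly 3 SD of noise, on plates passing a quality check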;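 note: median bead fluorescence of bound FAM aptamer so fluorescent compounds give negative values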
Neddylation inh = inhibitors of cullin neddylation, primary screen, biochemical, TR-FRET, uHTS, NAE and Ubc12; inhibition, % at 25 µM; NEDD8-conjugating enzyme Ubc12 (Homo sapiens) + NEDD8-activating enzyme E1 regulatory …; hit rate 0.58% among 360,000; in the data active = inhibition above about 36%
Target sequence (P61081 whole entry, looked up): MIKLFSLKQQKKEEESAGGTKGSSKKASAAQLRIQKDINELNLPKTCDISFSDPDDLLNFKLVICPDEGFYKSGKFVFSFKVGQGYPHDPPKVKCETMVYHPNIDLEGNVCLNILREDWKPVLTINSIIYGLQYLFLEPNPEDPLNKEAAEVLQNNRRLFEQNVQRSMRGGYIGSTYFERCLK
Target sequence (Q13564 whole entry, looked up): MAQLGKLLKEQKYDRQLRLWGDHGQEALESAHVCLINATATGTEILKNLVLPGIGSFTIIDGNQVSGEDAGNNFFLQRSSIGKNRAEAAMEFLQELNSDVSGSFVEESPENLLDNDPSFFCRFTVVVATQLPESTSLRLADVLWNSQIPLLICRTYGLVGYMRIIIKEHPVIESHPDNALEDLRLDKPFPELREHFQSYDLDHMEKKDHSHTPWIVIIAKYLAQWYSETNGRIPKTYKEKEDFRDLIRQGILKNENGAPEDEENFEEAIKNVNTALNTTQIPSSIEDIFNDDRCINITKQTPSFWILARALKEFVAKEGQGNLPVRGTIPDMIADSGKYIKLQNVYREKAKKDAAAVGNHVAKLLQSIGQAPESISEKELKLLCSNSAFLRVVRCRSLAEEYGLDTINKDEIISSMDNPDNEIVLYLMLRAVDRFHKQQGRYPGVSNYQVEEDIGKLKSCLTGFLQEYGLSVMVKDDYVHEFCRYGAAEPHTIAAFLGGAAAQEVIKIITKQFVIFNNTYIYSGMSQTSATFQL
HDAC3 inh = HDAC3 deacetylase inhibitors, primary screen, biochemical, fluorescence, cell-free homogeneous; hit rate 0.15% among 320,000; recombinant HDAC3, fluorogenic peptide/trypsin coupled; Histone deacetylase 3 (Homo sapiens), O15379; inhibition, % at 8.3 µM; in the data active = inhibition above about 26%, passing the limit was not always enough; inconclusive = no clear call, values can overlap the other calls
H9c2 protect = cardioprotection against H2O2-induced cell death, primary screen, uHTS, H9c2 cells, ATPLite luminescence; H9c2 cardiomyocytes, H2O2 injury protection, 2 h; protection from H2O2 cell death, % at 20 µM; hit rate 0.63% among 360,000; AID 588492, 2011;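 active = compounds giving at least 50% protection of heart cells from peroxide-induced death in the single-dose screen, raw or plate-pattern-corrected value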;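 note: 0% = DMSO wells with peroxide and 100% = DMSO wells without peroxide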
GRK2 CP1 = GRK2 aptamer-displacing inhibitors, retest, confirmation, biochemical, cherry pick 1, bead flow cytometry. shares compounds with GRK2 aptamer HTS. bead-bound GRK2, FAM-aptamer displacement. aptamer displacement, % at 10 µM. hit rate 4% among 2,000;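 active = aptamer displacement above 40%, near three times the noise of non-fluorescent compounds, on plates passing quality checks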;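 note: negative values mostly reflect intrinsic compound fluorescence rather than true enhancement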
Aptamer quench 1 = quenches fluorescent RNA aptamer, GRK2 hit artifact. Fluorescent RNA aptamer beads, quenching, flow cytometry; stronger effect = higher value. shares compounds with GRK2 aptamer HTS. AID 504521. 110 tested, under 10 active. fluorescence change (kMESF span), kMESF (test concentration not listed);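 active = compounds whose bead fluorescence drops by more than 37 kMESF across the dose range, marking them as dye quenchers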
Aptamer quench SP = aptamer fluorescence quenching in GRK2 counter-screen; fluorescence response (% of DMSO), % at 10 µM; Carboxyfluorescein RNA aptamer on beads, flow cytometry quenching; stronger effect = lower value; shares compounds with GRK2 aptamer HTS; AID 504580; 2,000 tested, under 10 active;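 active = compounds that quench the bead-bound fluorescent RNA probe, cutting fluorescence to under half of the solvent control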;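 note: counterscreen run without GRK2 so only probe quenching by compound is measured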
GRK2 CP2 = GRK2 aptamer-displacing inhibitors, hit retest, confirmation, biochemical, cherry pick 2, bead flow cytometry; 360 tested, under 10 active; inhibition of aptamer binding, % at 10 µM; shares compounds with GRK2 aptamer HTS; bead-bound GRK2, FAM-aptamer displacement;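 active = inhibition of aptamer binding above 40%, about triple the noise seen with nonglowing compounds, on plates passing quality control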;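 note: negative values mostly come from compounds that fluoresce themselves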
FAM quench CP2 = aptamer fluorescence quenching in GRK2 counter-screen; fluorescence response vs DMSO, % at 10 µM; 360 tested, under 10 active; shares compounds with GRK2 aptamer HTS; carboxyfluorescein RNA aptamer beads, flow cytometry quenching; stronger effect = lower value; AID 588494;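 active = response vs DMSO under 50%, meaning signal dropped by over half, treated as fluorescence quencher; inconclusive = no clear call, values can overlap the other calls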;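 note: labelled aptamer on streptavidin beads without GRK2 as a quench counter-screen; 100% = bead fluorescence of DMSO wells and lower means quenching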
FAM quench DR = quenchers of FAM-labeled RNA aptamer fluorescence, dose response, artefact control for GRK2 aptamer binding project, biochemical, powder set 1, flow cytometry | shares compounds with GRK2 aptamer HTS | Bead-bound FAM RNA aptamer fluorescence quenching; stronger effect = lower value | fluorescence ratio to DMSO, % at 11.1 µM | 35 tested, under 10 active | AID 588496, 2011;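 active = compounds that dim the fluorescent label, raw bead signal shifting by over 33 units between lowest and highest dose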
Numbers without * were called inactive; i = inactive; ? = inconclusive; . = no result given. Compounds with a hit are over-represented: about 1.8% of the library has one in this group of screens.

SMILES	GRK2 aptamer HTS	Neddylation inh	HDAC3 inh	H9c2 protect	GRK2 CP1	Aptamer quench SP	others
CC(OC(=O)Cc1c[nH]c2ccccc12)C(=O)N(C)c1ccccc1 (stereo unspecified)	9	6	-3	-1	-1	96
Cc1ccc(Cn2c(Cc3ccccc3)nc3ccccc32)cc1	96*	0	7	-15	1	95
O=C(O)CC/C(=N/NC(=O)CNC(=O)C(c1ccccc1)c1ccccc1)c1ccccc1	90*	2	.	3	3	96
N#CC1=C2SCN(Cc3ccco3)CN2C(=O)CC1c1c(F)cccc1Cl (stereo unspecified)	88*	8	?	16	-3	100
COC(=O)CN1CCN(C(=O)c2ccco2)CC1	4	0	0	3	.	.
O=C(CCS(=O)(=O)c1ccc(Br)s1)Nc1ccccc1Br	88*	-2	-6	-8	12	94	Aptamer quench 1=-5.6;FAM quench DR=98
O=C(O)c1cc2cccc(S(=O)(=O)N3CCCCC3)c2cc1O	2	.	3	0	.	.
O=C(O)c1ccc(CSc2nnc(-c3ccc(Cl)cc3)o2)cc1	3	-8	0	-8	.	.
C/C=C(\C)CN1CCC(n2nccc2NC(=O)CCOc2ccccc2)CC1	0	6	.	10	.	.
CC(C)(C)OC(=O)CNC(=O)c1[nH]cnc1C(=O)N[C@@H](Cc1ccccc1)C(=O)OC(C)(C)C	1	-5	-8	15	.	.
COC(=O)c1cc(-c2cccc([N+](=O)[O-])c2)c2c(=O)n(C)c(=O)n(C)c2n1	79*	-10	-7	15	-1	104
CN(CC(=O)Nc1cccc(F)c1)C(=O)CCc1nc2sc3c(c2c(=O)[nH]1)CCCC3	11	-111	-3	15	1	98
OCc1cn(-c2ccccc2)nc1-c1ccc2c(c1)OCCO2	1	28	-3	2	.	.
COc1ccc(N2CCN(Cc3nc4cc(Cl)ccc4c(=O)[nH]3)CC2)cc1	3	32	6	-3	.	.	GRK2 CP2=5;FAM quench CP2=107
CC1CCCC(C)N1CCOc1cc(N)ccc1C#N (stereo unspecified)	.	2	.	3	.	.
Cc1ccc(SCC(=O)NCCC2=CCCCC2)cc1	45*	-4	0	-8	-1	96
Cc1ccccc1C1c2[nH]c3ccccc3c2C[C@H]2C(=O)N(C3CCN(Cc4ccccc4)CC3)CC(=O)N12 (stereo partly specified)	0	-5	3	0	-20	105
O=C(NC1CC1)C1CCN(Cc2cnn(-c3ccccc3)c2-n2cccc2)CC1	0	3	-1	-8	.	.
CCOC(=O)C(NC(C)=O)C(=O)Nc1ccc(C)cc1C (stereo unspecified)	50*	3	1	3	-1	102
CCOCCCNc1ncnc2c1[nH]c1ccccc12	0	30	3	-33	.	.
COc1ccc(NC(=O)Cn2c(C)cc(=O)c3ccccc32)cc1	0	-14	-4	-22	.	.
COc1ccc(-n2nc(C(=O)NCC(=O)Nc3cccc(Cl)c3)c3ccccc3c2=O)cc1OC	1	i	-2	11	.	.
Cc1ccc(C(CNS(=O)(=O)c2ccccc2)N2CCN(C)CC2)cc1 (stereo unspecified)	0	-1	-2	2	.	.	GRK2 CP2=6;FAM quench CP2=99
COc1ccc([C@H]2C[C@@H](n3cc(COC(=O)c4ccccc4)nn3)[C@H](O)CN2C(=O)C2CCCCC2)cc1	.	3	.	2	.	.
O=C(CSc1n[nH]c(=O)[nH]c1=O)N/N=C/c1ccccc1O	1	14	.	4	.	.
SMILES	GRK2 aptamer HTS	Neddylation inh	HDAC3 inh	H9c2 protect	GRK2 CP1	Aptamer quench SP	others
Cc1cccc(C)c1NC(=O)CN(C)C(=O)CCc1nc2sc3c(c2c(=O)[nH]1)CCCC3	3	-20	1	9	.	.
CN(C)c1cccc(C(=O)OCC(=O)Nc2ccccc2Cl)c1	0	.	-4	-10	.	.
Cc1ccccc1Oc1nc2c(C)cccn2c(=O)c1/C=C(\C#N)C(=O)NC1CCS(=O)(=O)C1 (stereo unspecified)	0	.	-7	16	.	.
COCCCN1C(=O)C(=O)/C(=C(/O)c2ccc(S(=O)(=O)N3CCCCC3)cc2)C1c1ccc(O)cc1 (stereo unspecified)	0	-18	5	-3	-4	95
O=C(NCCc1cccc(C(F)(F)F)c1)C1CCC(=O)N(C2CC2)C1 (stereo unspecified)	2	5	0	-1	.	.
COC(=O)c1cc(Cl)nc2ccccc12	87*	1	-4	-1	3	95
Cc1ccc(/C=C2\SC(=S)N(C3CCS(=O)(=O)C3)C2=O)o1 (stereo unspecified)	43*	-5	3	-12	7	104
Cc1oc(-c2ccc(Cl)cc2)nc1CN1CCCC(C(=O)NCc2cccnc2)C1 (stereo unspecified)	0	1	5	-5	-2	100	Aptamer quench 1=3.4
NS(=O)(=O)c1cc(C(=O)NC2CCSc3ccccc32)ccc1Cl (stereo unspecified)	51*	-6	-1	1	18	96
CC(OCC(O)CN1CCCCC1CCO)c1ccc(Cl)cc1 (stereo unspecified)	75*	-1	-4	-4	-7	93
COc1ccccc1-c1nc(C(=O)NCC2CCCO2)cc2c1[nH]c1ccccc12 (stereo unspecified)	0	31	-8	2	.	.
O=C(COC(=O)CNC(=O)c1ccc([N+](=O)[O-])o1)Nc1ncc(Cl)cc1Cl	55*	-18	2	1	-1	99
Cc1cc(C)cc(C(=O)NCC(=O)OCC(=O)NCC(F)(F)F)c1	96*	0	2	4	3	100
O=C(NCc1ccc(F)cc1)C(c1ccc(Cl)cc1)N(C(=O)c1csnn1)C1CC1 (stereo unspecified)	0	8	-2	11	.	.
Cc1ccc(N2C(=O)C3C(c4ccccc4)N4CCCN4C3(C)C2=O)cc1 (stereo unspecified)	1	2	-3	8	.	.
COc1ccc2c(c1)sc(=NC(=O)CS(=O)(=O)c1ccc(F)cc1)n2C	0	11	4	-15	.	.
